The text below walks through data of PubChem BioAssay.

Calls of active or inactive are those of the source.

The nature of experiment [1]: small molecules captured by biotinylated probe aFSTL3 – biochemical, small-molecule microarray, fluorescence 635/667, stem cell growth factor project, primary screen (AID 1064).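 Note: measures binding of the biotinylated anti-FSTL3 antibody to printed compounds.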 As to conditions: higher = more signal.
A short description of experiment [2]: binders from COS7 lysate, DM2A8 probe, primary screen, torsin A project, cell lysate, small-molecule microarray, fluorescence 635/667 (AID 1065). As to conditions: higher = more signal, COS7 lysate expressing mutant human TOR1A.
Experiment [3] is described as follows: small molecules captured by biotinylated probe aFGF2 – biochemical, small-molecule microarray, fluorescence 635/667, stem cell growth factor project, primary screen (AID 1067).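 Note: measures binding of biotinylated aFGF2 protein to printed compounds on slides; z-score merges feature fluorescence and signal-to-noise across triplicate slides.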 As to conditions: higher = more signal.
Experiment [4] in a line: small molecules captured by biotinylated probe aFGF10 – biochemical, small-molecule microarray, fluorescence 635/667, stem cell growth factor project, primary screen (AID 1071).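 Note: score merges 667 nm spot intensity and signal to noise from triplicate slides.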 As to conditions: higher = more signal.
Experiment [5] has as its target Neurogenic locus notch homolog protein 2 (Homo sapiens) (UniProt Q04721). Kind of experiment: small molecules binding Notch2 protein – biochemical, small-molecule microarray, 635 nm fluorescence, stem cell growth factors, primary screen (AID 1073). As to conditions: higher = more signal.
The target of experiment [6] is Pro-neuregulin-1, membrane-bound isoform (Homo sapiens) (UniProt Q02297). Kind of experiment: small molecules binding neuregulin-1 protein – biochemical, small-molecule microarray, fluorescence 635/667, psychiatric disease protein project, primary screen (AID 1075).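 Note: score combines 667 nm spot fluorescence with signal to noise.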 As to conditions: NRG1 binding, 635 nm fluorescence, higher = more signal.
Chain of Pro-neuregulin-1, membrane-bound isoform (Homo sapiens) (Q02297 whole entry, looked up, the tested form may be a part, canonical isoform): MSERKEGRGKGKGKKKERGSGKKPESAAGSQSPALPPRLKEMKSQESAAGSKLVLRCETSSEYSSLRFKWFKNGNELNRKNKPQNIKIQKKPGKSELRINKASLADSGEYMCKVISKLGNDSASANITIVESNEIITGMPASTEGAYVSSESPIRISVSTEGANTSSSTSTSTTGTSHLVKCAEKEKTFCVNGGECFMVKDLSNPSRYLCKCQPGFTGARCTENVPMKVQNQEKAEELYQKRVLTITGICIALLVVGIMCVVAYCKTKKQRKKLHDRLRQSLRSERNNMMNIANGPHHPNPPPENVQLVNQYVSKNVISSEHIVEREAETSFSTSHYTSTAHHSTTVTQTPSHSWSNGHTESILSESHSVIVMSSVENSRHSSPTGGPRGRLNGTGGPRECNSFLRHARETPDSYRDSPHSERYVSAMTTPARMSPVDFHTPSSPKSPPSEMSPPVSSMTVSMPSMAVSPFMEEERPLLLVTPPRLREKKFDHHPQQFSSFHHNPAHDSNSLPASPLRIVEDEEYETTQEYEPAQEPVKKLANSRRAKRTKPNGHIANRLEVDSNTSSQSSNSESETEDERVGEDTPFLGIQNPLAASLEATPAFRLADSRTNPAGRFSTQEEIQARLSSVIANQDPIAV
The subject of experiment [7] is Neuregulin-1 EGF-like domain. Nature of the experiment: small molecules binding NRG1 EGF domain – biochemical, small-molecule microarray, 635 nm fluorescence, primary screen (AID 1081).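 Note: binding of the protein to compounds printed on small-molecule microarray slides.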 As to conditions: higher = more signal.
The nature of experiment [8]: FRG1 expression reporter modulators in myotubes – cell-based, C2C12 myotubes, firefly/Renilla luciferase, luminescence, FRG1 inhibition for FSHD, primary screen (AID 1084). As to conditions: FRG1 promoter luciferase, higher = more signal, called active from +8 up or from −8 down.
The nature of experiment [9]: small molecules captured by biotinylated probe aFST – biochemical, small-molecule microarray, fluorescence 635/667, stem cell growth factor project, primary screen (AID 1086).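 Note: score merges 667 nm fluorescence with signal-to-noise of each printed compound spot.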 As to conditions: higher = more signal.
The nature of experiment [10]: binders of probe aHhip on microarray, primary screen, stem cell growth factor project, biochemical, small-molecule microarray, fluorescence 635/667 (AID 1087).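 Note: score merges spot fluorescence at 667nm with spot signal to noise ratio.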 As to conditions: higher = more signal.
The test system of experiment [11] is PRMT1 (protein arginine N-methyltransferase 1). Nature of the experiment: small molecules binding arginine methyltransferase PRMT1 – biochemical, small-molecule microarray, 635 nm fluorescence, primary screen (AID 1088).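 Note: binding of Prmt1 protein to compounds spotted on small-molecule microarray slides.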 As to conditions: higher = more signal.
Experiment [12] in a line: growth effects on S. cerevisiae YJM789 – YJM789 clinical isolate, OD600, 24 h, basal, primary screen (AID 1089).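 Note: growth of clinical yeast isolate S. cerevisiae YJM 789 seeded 1000 cells per well; test concentration not given here.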 As to conditions: higher = more signal, called active from +8 up or from −8 down.
Experiment [13] in a line: S. pombe growth modifiers, basal conditions – strain 972, OD600, 24 h, no modulator, primary screen (AID 1090).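 Note: basal condition with compound alone and no growth modifier present; test concentration not given here.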 As to conditions: S. pombe 972 growth, higher = more signal, called active from +8 up or from −8 down.
The nature of experiment [14]: budding yeast growth modifiers under rapamycin – strain BY4716, OD600, 96 h, primary screen (AID 1091). Note: test concentration not given here. As to conditions: S. cerevisiae BY4716 + rapamycin, higher = more signal, called active from +8 up or from −8 down.
Experiment [15] deals with Torsin-1A-interacting protein 2 (Homo sapiens) (UniProt Q8NFQ8). Nature of the experiment: small molecules binding lysate-expressed LULL1 – cell lysate, human LULL1 lysate, 635/667 nm fluorescence, primary screen (AID 1092).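 Note: probe is lysate of COS7 cells overexpressing human LULL1; score merges per-feature 667 nm fluorescence with signal-to-noise.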 As to conditions: small-molecule microarray, hLULL1 lysate binding, 635 nm fluorescence; higher = more signal.
Chain of Torsin-1A-interacting protein 2 (Homo sapiens) (Q8NFQ8 whole entry, looked up): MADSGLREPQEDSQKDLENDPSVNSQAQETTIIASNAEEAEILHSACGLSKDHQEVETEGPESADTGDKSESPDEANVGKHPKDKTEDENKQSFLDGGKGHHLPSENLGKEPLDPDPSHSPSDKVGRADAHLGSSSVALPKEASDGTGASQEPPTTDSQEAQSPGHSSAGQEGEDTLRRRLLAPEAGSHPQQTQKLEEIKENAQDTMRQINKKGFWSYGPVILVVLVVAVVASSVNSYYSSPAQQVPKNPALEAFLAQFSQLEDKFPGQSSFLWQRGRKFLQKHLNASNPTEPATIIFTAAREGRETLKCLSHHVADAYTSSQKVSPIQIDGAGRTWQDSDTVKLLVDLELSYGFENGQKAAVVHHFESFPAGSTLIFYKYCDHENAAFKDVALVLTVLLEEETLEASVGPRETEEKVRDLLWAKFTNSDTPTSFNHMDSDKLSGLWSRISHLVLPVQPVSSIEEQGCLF
Experiment [16] can be described thus: optical density change of DRC41 E. coli – strain DRC41, OD650, 24 h, E. coli filamentation project, primary screen (AID 1093).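 Note: MC1000 strain lacking acrAB efflux and sulA so SOS filamentation is blocked; test concentration not given here.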 As to conditions: E. coli DRC41 growth, higher = more signal, called active from +8 up or from −8 down.
A short description of experiment [17]: probe aLefty2 binding to arrayed compounds – biochemical, biotinylated probe, 635/667 nm fluorescence, primary screen (AID 1094).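 Note: score merges spot fluorescence near 667 nm with spot signal-to-noise ratio.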 As to conditions: small-molecule microarray, higher = more signal.
In experiment [18] the test system is Noggin (protein binding on small-molecule microarray). Kind of experiment: small molecules binding Noggin protein – biochemical, 635/667 nm fluorescence, primary screen (AID 1095).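 Note: score merges 667 nm feature fluorescence with signal to noise over triplicate slides.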 As to conditions: 635 nm fluorescence, higher = more signal.
For experiment [19], the target named is Neurogenic locus notch homolog protein 3 (Homo sapiens) (UniProt Q9UM47). Kind of experiment: small molecules binding NOTCH3 protein – biochemical, 635/667 nm fluorescence, primary screen (AID 1096). As to conditions: small-molecule microarray, 635 nm fluorescence, higher = more signal.
Chain of Neurogenic locus notch homolog protein 3 (Homo sapiens) (Q9UM47 whole entry, looked up): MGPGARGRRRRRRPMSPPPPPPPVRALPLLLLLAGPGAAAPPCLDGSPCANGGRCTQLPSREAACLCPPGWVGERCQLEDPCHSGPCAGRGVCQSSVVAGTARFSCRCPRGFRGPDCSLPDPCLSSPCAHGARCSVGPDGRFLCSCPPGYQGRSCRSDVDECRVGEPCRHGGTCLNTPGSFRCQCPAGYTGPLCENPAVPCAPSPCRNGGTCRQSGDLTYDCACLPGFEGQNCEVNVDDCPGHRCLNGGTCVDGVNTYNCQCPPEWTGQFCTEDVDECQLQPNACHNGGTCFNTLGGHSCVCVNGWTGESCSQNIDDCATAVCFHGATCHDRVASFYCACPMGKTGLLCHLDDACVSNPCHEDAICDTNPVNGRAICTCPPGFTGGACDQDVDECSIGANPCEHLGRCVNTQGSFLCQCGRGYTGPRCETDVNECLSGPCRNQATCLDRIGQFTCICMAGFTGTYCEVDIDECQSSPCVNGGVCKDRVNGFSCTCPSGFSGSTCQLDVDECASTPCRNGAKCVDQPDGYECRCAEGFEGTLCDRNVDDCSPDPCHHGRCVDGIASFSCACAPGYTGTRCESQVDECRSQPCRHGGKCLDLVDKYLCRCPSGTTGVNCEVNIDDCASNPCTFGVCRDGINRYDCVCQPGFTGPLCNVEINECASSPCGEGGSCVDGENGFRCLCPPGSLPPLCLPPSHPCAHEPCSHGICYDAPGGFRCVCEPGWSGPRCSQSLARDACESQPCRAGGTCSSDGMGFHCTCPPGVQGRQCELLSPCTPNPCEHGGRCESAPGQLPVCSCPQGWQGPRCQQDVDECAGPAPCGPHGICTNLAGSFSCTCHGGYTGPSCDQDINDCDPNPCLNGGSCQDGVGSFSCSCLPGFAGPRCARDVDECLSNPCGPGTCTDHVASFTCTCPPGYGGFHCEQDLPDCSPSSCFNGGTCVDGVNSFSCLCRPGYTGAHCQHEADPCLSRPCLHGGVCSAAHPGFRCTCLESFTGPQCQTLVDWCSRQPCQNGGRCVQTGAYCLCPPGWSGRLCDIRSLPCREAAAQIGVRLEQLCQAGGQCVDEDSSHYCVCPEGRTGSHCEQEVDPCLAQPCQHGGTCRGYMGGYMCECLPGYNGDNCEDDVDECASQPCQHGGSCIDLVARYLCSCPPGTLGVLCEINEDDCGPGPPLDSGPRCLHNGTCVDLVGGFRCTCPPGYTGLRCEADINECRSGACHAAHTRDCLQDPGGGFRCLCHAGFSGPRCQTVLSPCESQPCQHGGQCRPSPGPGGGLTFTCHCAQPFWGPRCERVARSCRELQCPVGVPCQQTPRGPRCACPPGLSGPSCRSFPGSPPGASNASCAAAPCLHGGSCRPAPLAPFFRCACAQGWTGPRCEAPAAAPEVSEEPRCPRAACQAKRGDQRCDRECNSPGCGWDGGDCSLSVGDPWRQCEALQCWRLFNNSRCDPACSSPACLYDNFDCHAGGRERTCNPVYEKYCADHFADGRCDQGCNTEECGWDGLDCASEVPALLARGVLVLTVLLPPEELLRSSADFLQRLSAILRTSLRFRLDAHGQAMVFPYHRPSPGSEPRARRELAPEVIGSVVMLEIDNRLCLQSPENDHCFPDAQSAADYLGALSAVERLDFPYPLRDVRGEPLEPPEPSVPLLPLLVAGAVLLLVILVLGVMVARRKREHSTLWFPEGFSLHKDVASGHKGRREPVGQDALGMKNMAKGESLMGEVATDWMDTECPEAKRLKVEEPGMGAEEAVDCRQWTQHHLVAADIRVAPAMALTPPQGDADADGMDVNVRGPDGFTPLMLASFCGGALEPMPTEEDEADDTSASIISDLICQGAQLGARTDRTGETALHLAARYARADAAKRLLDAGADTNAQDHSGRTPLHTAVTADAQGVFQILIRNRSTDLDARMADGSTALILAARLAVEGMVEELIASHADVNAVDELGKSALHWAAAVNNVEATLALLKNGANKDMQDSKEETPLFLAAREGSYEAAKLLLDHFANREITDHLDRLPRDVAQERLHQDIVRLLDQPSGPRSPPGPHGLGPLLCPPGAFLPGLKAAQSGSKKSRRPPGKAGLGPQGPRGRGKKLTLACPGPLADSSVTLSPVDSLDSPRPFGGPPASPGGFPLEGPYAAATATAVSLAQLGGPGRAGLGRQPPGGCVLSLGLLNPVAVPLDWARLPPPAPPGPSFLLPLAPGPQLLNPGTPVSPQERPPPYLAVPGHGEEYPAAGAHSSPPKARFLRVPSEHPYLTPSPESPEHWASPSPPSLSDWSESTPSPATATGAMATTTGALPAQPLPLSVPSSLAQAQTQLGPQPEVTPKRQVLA
Experiment [20] is described as follows: probe aEGFR binding to arrayed compounds – biochemical, biotinylated probe, 635/667 nm fluorescence, primary screen (AID 1097).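 Note: probe is a biotinylated anti-EGFR antibody binding compounds printed on slides; score combines fluorescence near 667 nm and signal to noise of each spot.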 As to conditions: small-molecule microarray, higher = more signal.

For the molecule `COc1ccc([Si](C)(C)[C@H]2[C@H](CC(=O)N3CCC[C@H]3CO)O[C@@]3(C(=O)N(c4ccccc4)c4ccccc43)[C@@H]2C)cc1`, the composite z-score was -0.371 in experiment [1]; 0.509 in experiment [2]; -0.17 in experiment [3]; 0.134 in experiment [4]; -0.568 in experiment [5]; 0.0644 in experiment [6]. Further, the composite z-score is 1.05 in experiment [7]; 0.0963 in experiment [9]; -0.261 in [10]; 0.258 in [11]; 0.958 in [15]; -0.0651 in [17]. The results for the composite z-score in experiment [18], in experiment [19] and in experiment [20] were 0.285, 0.125 and -0.15, respectively. In addition, the z-score in experiment [8] was -1.74 (inactive); in experiment [12], -1.85 (inactive); in experiment [13], -0.841 (inactive); in experiment [14], -1.27 (inactive); in [16], 2.45 (inactive).
For `CCCC[C@H]1C[C@@H]1[C@@H]1N(P(=O)(c2ccccc2)c2ccccc2)[C@](CO)(c2ccccc2)CC12CC2`, the composite z-score was 0.488 in experiment [1]; -0.363 in [2]; 0.0231 in [3]; 0.106 in experiment [4]; 1.44 in experiment [5]; 0.936 in [6]. In addition, the composite z-score was 1.05 in [7]; 1.03 in [9]; 0.235 in [10]; -0.153 in experiment [11]; 2.51 in experiment [15]; 0.325 in [17]. Besides, the composite z-score is -0.686 in experiment [18], -0.318 in experiment [19] and 0.0585 in experiment [20]. Also, the z-score in experiment [8] was 0.273 (inactive); in experiment [12], -0.485 (inactive); in experiment [13] it was -0.485 (inactive); in experiment [14], 5.22 (inactive); in [16], -1.08 (inactive).
As for `CCN(CC)c1ccc(N2CC=CC34O[C@@H]5/C=C\CCCOC(=O)C5[C@H]3C(=O)N(CCCO)[C@@H]4C2=O)cc1` (stereo not given in full), the composite z-score was 0.485 in [1]; -0.701 in [2]; -0.113 in [3]; -0.883 in [4]; -0.991 in experiment [5]; 1.45 in experiment [6]. For the same molecule, the composite z-score in experiment [7] is 0.657; in [9] it was -1.19; in [10], -0.137; in experiment [11] it was 1.42; in experiment [15], 3.65; in experiment [17] it was -0.158. Besides, the composite z-score in [18] is -1.03; in experiment [19], -0.21; in [20] it was -0.287. For the same molecule, the z-score in experiment [8] is 2.31 (inactive); in [12] it was -1.14 (inactive); in experiment [13] it was -0.249 (inactive); in experiment [14], -0.511 (inactive); in experiment [16], -0.204 (inactive).
In the case of `CN1C(=O)C2C=CC(C(O)c3ccccc3)N(NC(=O)OC(C)(C)C)C2C1=O` (stereo not given), the composite z-score was -0.366 in [1]; 0.583 in [2]; 0.0728 in experiment [3]; 0.268 in experiment [4]; 1.34 in experiment [5]; 0.871 in [6]. Moreover, the composite z-score is 0.792 in [7]; 0.868 in experiment [9]; -0.0645 in [10]; 0.408 in [11]; 2.93 in experiment [15]; 0.0875 in experiment [17]. In addition, the composite z-score in experiment [18] is -0.201; in experiment [19], 0.497; in [20], 0.0182. For the same molecule, the z-score in [8] is 1.82 (inactive); in experiment [12], 0.382 (inactive); in experiment [13] it was 1.52 (inactive); in [14], 1.45 (inactive); in [16], -0.828 (inactive).
For the molecule `O=c1cccc(-c2ccc3ccccc3c2)o1`, the composite z-score was 0.636 in [1]; -0.0452 in experiment [2]; 0.114 in experiment [3]; -0.183 in [4]; -0.383 in experiment [5]; -0.288 in experiment [6]. Also, the composite z-score in experiment [7] was -0.602; in [9], 0.389; in experiment [10] it was -0.0022; in experiment [11] it was -0.387; in experiment [15], -0.0751; in [17], 0.0673. The composite z-score was -0.0993 in experiment [18], -0.349 in [19] and -0.138 in experiment [20]. Further, the z-score in experiment [8] was 7.42 (inactive); in experiment [12], -11.9 (active); in [13], -15 (active); in experiment [14] it was -3.02 (inactive); in experiment [16] it was 1.82 (inactive).
